In PubChem BioAssay (NCI):
The panel holds about 83,000 compounds, 20% with a hit somewhere; the sample as a whole holds those more often.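 For each line, cells grew in 96-well plates with the test compound present at a single concentration for 48 hours.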 A number with no mark means an inactive call. Calls of active or inactive are those of the source. How the source made its calls: active means growth percent below 10; inactive means the rest.

Columns and labels:
Test in all cases: NCI-60 one-dose screen, 48 h (100 = growth as untreated, 0 = no growth, -100 = all killed)
Details in all cases: 10 µM unless noted
SN12C renal = tested on: SN12C renal
UO-31 renal = tested on: UO-31 renal
TK-10 renal = tested on: TK-10 renal
ACHN renal = tested on: ACHN renal
A498 renal = tested on: A498 renal
MOLT-4 leukemia = tested on: MOLT-4 leukemia
RPMI-8226 leukemia = tested on: RPMI-8226 leukemia
OVCAR-5 ovarian = tested on: OVCAR-5 ovarian
OVCAR-4 ovarian = tested on: OVCAR-4 ovarian
SK-OV-3 ovarian = tested on: SK-OV-3 ovarian
IGROV1 ovarian = tested on: IGROV1 ovarian
OVCAR-3 ovarian = tested on: OVCAR-3 ovarian
HS 578T breast = tested on: HS 578T breast
NCI/ADR-RES ovarian = tested on: NCI/ADR-RES ovarian
CAKI-1 renal = tested on: CAKI-1 renal
CCRF-CEM leukemia = tested on: CCRF-CEM leukemia
SR leukemia = tested on: SR leukemia
OVCAR-8 ovarian = tested on: OVCAR-8 ovarian
EKVX NSCLC = tested on: EKVX NSCLC

Row | SMILES | growth (SN12C renal) [%] | growth (UO-31 renal) [%] | growth (TK-10 renal) | growth (ACHN renal) [%] | growth (A498 renal) [%] | growth (MOLT-4 leukemia) | growth (RPMI-8226 leukemia) [%] | growth (OVCAR-5 ovarian) [%] | growth (OVCAR-4 ovarian) [%] | growth (SK-OV-3 ovarian) [%] | growth (IGROV1 ovarian) | growth (OVCAR-3 ovarian) [%] | growth (HS 578T breast) | growth (NCI/ADR-RES ovarian) [%] | growth (CAKI-1 renal) [%] | growth (CCRF-CEM leukemia) [%] | growth (SR leukemia) [%] | growth (OVCAR-8 ovarian) [%] | growth (EKVX NSCLC) [%]
1 | COc1ccc(C2=CC(c3ccc(Oc4ccnc5cc(Cl)ccc45)c(OC)c3)c3c(nc(OC)[nH]c3=O)N2)cc1 (stereo not drawn) | 63.7 | 56.5 | 98.5% | 57.3 | 69.6 | 7.77% (active) | 28.8 | 115 | 63.9 | 102 | 86.6% | 58 | 97.1% | 71.1 | – | – | – | – | –
2 | COc1ccc(NC(=O)c2cc3ccccc3nc2Nc2cc(OC)c(OC)c(OC)c2)cc1 | 69.7 | 59.7 | 90.7% | 53 | – | 49.2% | 35.5 | 92.4 | 58.1 | 91.7 | 87% | 48 | 79% | 43.2 | 70.2 | 43.6 | 56.6 | 41.9 | –
3 | COc1ccc(/C=C/C(=O)c2ccc(NC(=O)CN3CCN(c4cc5c(cc4F)c(=O)c(C(=O)O)cn5C4CC4)CC3)cc2)cc1 | 95.9 | 90.5 | 106% | 114 | 112 | 101% | 92.6 | 105 | 101 | 114 | 115% | 118 | – | 107 | 93 | 102 | – | 99 | –
4 | O=C(Cc1c(F)cccc1Cl)Nc1ccc(S(=O)(=O)Nc2ncccn2)cc1 | 96 | 42.7 | 112% | 100 | 98.4 | 103% | 70.4 | 103 | 101 | 102 | -23.2% (active) | 109 | 111% | 108 | 91 | 61.6 | 52 | 113 | 100
5 | COC(=O)CCCCCN=Cc1c(O)c(O)c(C(C)C)c2cc(C)c(-c3c(C)cc4c(C(C)C)c(O)c(O)c(C=NCCCCCC(=O)OC)c4c3O)c(O)c12 | 19.8 | 19.5 | 3.95% (active) | 15.5 | 35.1 | 13.6% | 16.6 | 11.3 | 15.5 | 24 | 25.6% | 15.9 | 19.9% | 61.8 | 55.6 | – | – | 11.4 | 21.7
6 | COc1cccc2cc(-c3cc4ccccc4[nH]3)/c(=N/C(=S)Nc3ccccc3)oc12 | 80.6 | 81.5 | 102% | 41.2 | 92.4 | 105% | 131 | 89.6 | 40.7 | – | 58.1% | 80.5 | 25.1% | 51.4 | 41 | – | 104 | 66.2 | 87.3
7 | Cc1ccc2nc(-c3c(N)n[nH]c3CCCO)[nH]c(=O)c2c1 | 104 | 63.9 | 109% | 115 | 100 | 95.7% | 91.6 | 110 | – | – | 7.26% (active) | 115 | 103% | 102 | 112 | 91.8 | 77.2 | 105 | 103
8 | Clc1ccc(/C=C/c2nc(N3CCOCC3)c3nc(Cl)c(Cl)cc3n2)cc1 | 94.1 | 76.7 | 107% | 51.5 | 106 | 88% | 102 | 110 | 128 | 105 | 117% | – | 104% | 98.5 | 109 | 106 | 98 | 108 | –
9 | COc1cc(NC(=O)CSc2nc3ccc(C)cc3c(=O)n2-c2ccccc2)cc(OC)c1OC | 92.8 | 51 | 104% | 90.2 | 62.7 | 59.2% | – | 99.5 | 68.9 | 107 | 89.6% | 84.4 | – | 75.5 | 88.4 | 83.9 | 42.3 | 87.4 | –
10 | Nc1nc(Cl)c2c(ncn2Cc2ccc(CCl)cc2)n1 | 93.4 | 70.5 | 78.9% | 83.3 | 97.3 | 103% | 33.8 | 109 | 96.1 | 103 | 76.5% | 68.3 | 94.1% | 98.4 | 102 | – | 83.2 | 49.4 | 103
11 | CC(Br)C(O)c1cc2c(cc1Br)OCO2 (stereo not drawn) | 112 | 88.6 | 114% | 109 | 127 | 104% | 101 | 108 | 105 | 118 | – | 109 | 103% | 105 | 90.5 | 101 | – | 109 | 104
12 | Nc1nc(-c2cc3ccccc3o2)cc(=O)c(=O)[nH]1 | 106 | 110 | 103% | 94.3 | 99.2 | 96.6% | 95.7 | 105 | – | – | – | 102 | 88.2% | 109 | 91.9 | 84.2 | 90.9 | 107 | 99.7
13 | CCC(=O)Nc1ccccc1C#C/C=C\C#Cc1ccccc1SC | 82.1 | 21.5 | 71.5% | 77.7 | 59.9 | 40.7% | 20.1 | 69.1 | 74.6 | 78.1 | – | 65 | -34.3% (active) | 49.9 | 70.6 | 26.9 | – | 144 | 65.6
